Laboratory results reported in PubChem BioAssay (NCATS).
Inconclusive results are not listed. A call without a number means that no potency is given here. Activity calls are given as the source filed them. The call rests on the fitted dose curve; in most records, active means well fitted cell-killing curve with a large enough effect; inconclusive means small, poorly fitted or top-dose-only effect, or effect the other way; inactive means flat fitted curve, though single readings scatter.

test system: HeLa; assay: Primary qHTS to identify gynecologic anti-cancer compounds using libraries of approved drugs and bioactive compounds (AID 1345084); settings: Gynecologic cancer cell panel viability, ATPlite luminescence, 48 h; series mostly up to 57.5 µM; further: nearly all actives have a fitted effect of over 55% in size
Outline: (§1)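 In this quantitative HTS, cell killing is estimated from loss of ATP-dependent luciferase light. Cells see five compound concentrations over a 48 h exposure.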
Potency means the concentration at half of the fitted maximal effect.

| Structure (SMILES) | Potency |
| --- | --- |
| C/C=C(/C)C(=O)O[C@H]1C(C)=C2[C@H]([C@@H]1OC(=O)CCCCCCC)[C@@](C)(OC(C)=O)C[C@H](OC(=O)CCC)[C@@]1(O)[C@H]2OC(=O)[C@@]1(C)O | 0.447 µM (active) |
| Cc1c(C(=O)Nc2cccc(C(F)(F)F)c2)cc(-c2ccccc2)n1CCCN1CCOCC1 | inactive |
| O=C(O)c1cc(Oc2ccc(C(F)(F)F)cc2Cl)ccc1[N+](=O)[O-] | inactive |
| S=C(SSC(=S)N1CCCCC1)N1CCCCC1 | inactive |
| ClC1=C(Cl)[C@]2(Cl)[C@@H]3[C@@H]4C[C@@H]([C@H]5O[C@@H]45)[C@@H]3[C@@]1(Cl)C2(Cl)Cl | inactive |
| CC(=O)[O][Hg][c]1ccccc1 | 14.1 µM (active) |

test system: Hek293T; assay: as above; settings: Gynecologic cancer cell panel viability, ATPlite luminescence, 48 h, control line for the selectivity index; series mostly up to 57.5 µM
Outline: as §1

| Structure (SMILES) | Potency |
| --- | --- |
| CO/C=C(/C(=O)OC)c1ccccc1Oc1cc(Oc2ccccc2C#N)ncn1 | 17.8 µM (active) |
| Cc1c(C(=O)Nc2cccc(C(F)(F)F)c2)cc(-c2ccccc2)n1CCCN1CCOCC1 | inactive |
| S=C(SSC(=S)N1CCCCC1)N1CCCCC1 | 17.8 µM (active) |
| ClC1=C(Cl)[C@]2(Cl)[C@@H]3[C@@H]4C[C@@H]([C@H]5O[C@@H]45)[C@@H]3[C@@]1(Cl)C2(Cl)Cl | inactive |
| CC(=O)[O][Hg][c]1ccccc1 | 7.08 µM (active) |

test system: JEG-3; assay: as above; settings: Gynecologic cancer cell panel viability, ATPlite luminescence, 48 h; series mostly up to 57.5 µM
Outline: as §1

| Structure (SMILES) | Potency |
| --- | --- |
| C/C=C(/C)C(=O)O[C@H]1C(C)=C2[C@H]([C@@H]1OC(=O)CCCCCCC)[C@@](C)(OC(C)=O)C[C@H](OC(=O)CCC)[C@@]1(O)[C@H]2OC(=O)[C@@]1(C)O | 0.447 µM (active) |
| Cc1c(C(=O)Nc2cccc(C(F)(F)F)c2)cc(-c2ccccc2)n1CCCN1CCOCC1 | inactive |
| ClC1=C(Cl)[C@]2(Cl)[C@@H]3[C@@H]4C[C@@H]([C@H]5O[C@@H]45)[C@@H]3[C@@]1(Cl)C2(Cl)Cl | inactive |
| CC(C)Oc1cccc(NC(=O)c2ccccc2C(F)(F)F)c1 | inactive |
| CC(=O)[O][Hg][c]1ccccc1 | 5.01 µM (active) |
